# Reference: PMC11062922 (Nature Chemical Biology, 2023)
# Like-named read-outs stand apart in the source and are kept apart here.
# Assays:
# Set-up in all cases: species or system human, MV4-11 + K-562 + COLO205 + SK-N-BE2 + OVCAR-8
# [1] = tested on: IRAK3; details: read-out: apparent Kd, n = 1
# [2] = tested on: MAP3K11; details: read-out: apparent Kd, n = 1
# [3] = tested on: MAPK14; details: read-out: apparent Kd, n = 1
# [4] = tested on: BTK; details: read-out: apparent Kd, n = 1
# [5] = tested on: BUB1; details: read-out: apparent Kd, n = 1
# [6] = tested on: CIT; details: read-out: apparent Kd, n = 1
# [7] = tested on: EPHA2; details: read-out: apparent Kd, n = 1
# [8] = tested on: EPHB1; details: read-out: apparent Kd, n = 1
# [9] = tested on: LCK; details: read-out: apparent Kd, n = 1
# [10] = tested on: MARK2; details: read-out: apparent Kd, n = 1
# [11] = tested on: PRKAA2; details: read-out: apparent Kd, n = 1
# [12] = tested on: NUAK2; details: read-out: apparent Kd, n = 1
# [13] = tested on: PAK6; details: read-out: apparent Kd, n = 1
# [14] = tested on: ACVR1B; details: read-out: apparent Kd, n = 1
# [15] = tested on: CDC42BPB; details: read-out: apparent Kd, n = 1
# [16] = tested on: PKN2; details: read-out: apparent Kd, n = 1
# [17] = tested on: PRKCA; details: read-out: apparent Kd, n = 1
# [18] = tested on: AURKB; details: read-out: apparent Kd, n = 1
# [19] = tested on: RPS6KA3; details: read-out: apparent Kd, n = 1
# [20] = tested on: RPS6KB1; details: read-out: apparent Kd, compound concentrations: 100 nM and 1000 nM (sheet 'Samples'), n = 1
# [21] = compound concentrations:100 nM and 1000 nM (sheet 'Samples')
compound,measurement,setting,value
Cc1ccc(Nc2ccnc(Nc3ccc4c(c3)CS(=O)(=O)C4)n2)cc1O.Cl [GW579362A],potency estimated from few doses,"[1]; compound concentrations: 100 nM and 1000 nM (sheet 'Samples'), CATDS: 4.4859937900589397E-2",446 nM
same,potency estimated from few doses,"[2]; compound concentrations: 100 nM and 1000 nM (sheet 'Samples'), CATDS: 2.6959638591647499E-2",1770 nM
same,potency estimated from few doses,"[3]; compound concentrations: 100 nM and 1000 nM (sheet 'Samples'), CATDS: 2.9505107428945899E-2",1290 nM
CC(C)N1CCC(n2cnc(-c3ccc(F)cc3)c2-c2ccnc(N)n2)CC1 [SB-223132],potency estimated from few doses,[4]; [21],842 nM
same,potency estimated from few doses,[5]; [21],1670 nM
same,potency estimated from few doses,[6]; [21],886 nM
same,potency estimated from few doses,[7]; [21],735 nM
same,potency estimated from few doses,[8]; [21],656 nM
same,potency estimated from few doses,[9]; [21],880 nM
same,potency estimated from few doses,"[3]; compound concentrations: 100 nM and 1000 nM (sheet 'Samples'), CATDS: 8.3649714811029202E-2",40 nM
same,potency estimated from few doses,[10]; [21],1570 nM
same,potency estimated from few doses,[11]; [21],1290 nM
CN(c1ccc(NC(=O)N2CCN(CCCN3CCOCC3)CC2)cc1)c1ccnc(Nc2ccc(CS(C)(=O)=O)cc2)n1.Cl [GW830899A],potency estimated from few doses,"[2]; compound concentrations: 100 nM and 1000 nM (sheet 'Samples'), CATDS: 1.83131031951747E-2",1980 nM
same,potency estimated from few doses,"[3]; compound concentrations: 100 nM and 1000 nM (sheet 'Samples'), CATDS: 2.4950407737396499E-2",905 nM
same,potency estimated from few doses,"[10]; compound concentrations: 100 nM and 1000 nM (sheet 'Samples'), CATDS: 1.9891178500976402E-2",1550 nM
Cl.Nc1c(C(=O)c2cccc(C#CCN3CCCCC3)c2)cnn1-c1ccc(F)cc1 [RO1154461-001],potency estimated from few doses,"[4]; compound concentrations: 100 nM and 1000 nM (sheet 'Samples'), CATDS: 1.2670518401124599E-2",863 nM
same,potency estimated from few doses,"[5]; compound concentrations: 100 nM and 1000 nM (sheet 'Samples'), CATDS: 1.00986377445768E-2",1860 nM
same,potency estimated from few doses,"[7]; compound concentrations: 100 nM and 1000 nM (sheet 'Samples'), CATDS: 1.6105152878217399E-2",472 nM
same,potency estimated from few doses,"[8]; compound concentrations: 100 nM and 1000 nM (sheet 'Samples'), CATDS: 2.02427776556733E-2",292 nM
same,potency estimated from few doses,"[9]; compound concentrations: 100 nM and 1000 nM (sheet 'Samples'), CATDS: 1.3782974497271E-2",687 nM
same,potency estimated from few doses,"[12]; compound concentrations: 100 nM and 1000 nM (sheet 'Samples'), CATDS: 1.07977981674066E-2",1430 nM
same,potency estimated from few doses,"[13]; compound concentrations: 100 nM and 1000 nM (sheet 'Samples'), CATDS: 1.2359364494815299E-2",927 nM
same,potency estimated from few doses,"[11]; compound concentrations: 100 nM and 1000 nM (sheet 'Samples'), CATDS: 1.20335296051875E-2",1000 nM
Cc1cccc(-c2nc(Nc3ccncc3)c3sccc3n2)n1 [GW869641X],potency estimated from few doses,[14]; [21],0.703 nM
same,potency estimated from few doses,[6]; [21],1100 nM
NCCNS(=O)(=O)c1ccc(-c2ccnc3[nH]ccc23)cc1 [GSK977617A],potency estimated from few doses,[4]; [21],642 nM
same,potency estimated from few doses,[15]; [21],1700 nM
same,potency estimated from few doses,[7]; [21],441 nM
same,potency estimated from few doses,[8]; [21],463 nM
same,potency estimated from few doses,[9]; [21],515 nM
same,potency estimated from few doses,[2]; [21],1370 nM
same,potency estimated from few doses,[13]; [21],1310 nM
same,potency estimated from few doses,[16]; [21],1190 nM
same,potency estimated from few doses,[11]; [21],721 nM
same,potency estimated from few doses,[17]; [21],1270 nM
CNC(=O)c1ccccc1Nc1nc(Nc2ccc(N3CCOCC3)cc2)ncc1Cl.Cl [GSK1576028A],potency estimated from few doses,[14]; [21],243 nM
same,potency estimated from few doses,[18]; [21],55 nM
same,potency estimated from few doses,[4]; [21],256 nM
same,potency estimated from few doses,[1]; [21],3.81 nM
same,potency estimated from few doses,[9]; [21],234 nM
same,potency estimated from few doses,[12]; [21],1370 nM
same,potency estimated from few doses,[11]; [21],688 nM
same,potency estimated from few doses,[19]; [21],549 nM
CCn1c(-c2nonc2N)nc2c(C#CCN)ncc(OCCCN)c21.O=C(O)C(F)(F)F [GSK561866B],potency estimated from few doses,"[16]; compound concentrations: 100 nM and 1000 nM (sheet 'Samples'), CATDS: 7.8850535448236003E-2",1510 nM
same,potency estimated from few doses,[20]; CATDS: 9.0745453411211097E-2,699 nM
O=C1N=C(NCCc2ccc(Cl)cc2)S/C1=C\c1ccc2ncccc2c1 [RO4498479-000],potency estimated from few doses,"[18]; compound concentrations: 100 nM and 1000 nM (sheet 'Samples'), CATDS: 7.59982177866047E-3",1200 nM
same,potency estimated from few doses,"[4]; compound concentrations: 100 nM and 1000 nM (sheet 'Samples'), CATDS: 1.35831068182147E-2",297 nM
same,potency estimated from few doses,"[5]; compound concentrations: 100 nM and 1000 nM (sheet 'Samples'), CATDS: 7.8507646745445397E-3",1070 nM
same,potency estimated from few doses,"[7]; compound concentrations: 100 nM and 1000 nM (sheet 'Samples'), CATDS: 1.41311052368837E-2",277 nM
same,potency estimated from few doses,"[8]; compound concentrations: 100 nM and 1000 nM (sheet 'Samples'), CATDS: 1.3764533210370701E-2",290 nM
same,potency estimated from few doses,"[9]; compound concentrations: 100 nM and 1000 nM (sheet 'Samples'), CATDS: 1.3202335772702E-2",313 nM
same,potency estimated from few doses,"[2]; compound concentrations: 100 nM and 1000 nM (sheet 'Samples'), CATDS: 8.9469693791647507E-3",733 nM
same,potency estimated from few doses,"[10]; compound concentrations: 100 nM and 1000 nM (sheet 'Samples'), CATDS: 8.1372297919538004E-3",960 nM
same,potency estimated from few doses,"[12]; compound concentrations: 100 nM and 1000 nM (sheet 'Samples'), CATDS: 7.8006037154547897E-3",1100 nM
same,potency estimated from few doses,"[11]; compound concentrations: 100 nM and 1000 nM (sheet 'Samples'), CATDS: 9.27662971485879E-3",667 nM
same,potency estimated from few doses,"[19]; compound concentrations: 100 nM and 1000 nM (sheet 'Samples'), CATDS: 7.9720572811278097E-3",1020 nM
Cc1ccc2c(-c3ccncc3)c(-c3ccc(F)cc3)nn2c1.Cl [GW461484A],potency estimated from few doses,[14]; [21],696 nM
same,potency estimated from few doses,[4]; [21],801 nM
same,potency estimated from few doses,[6]; [21],2120 nM
same,potency estimated from few doses,[7]; [21],754 nM
same,potency estimated from few doses,[8]; [21],384 nM
same,potency estimated from few doses,[9]; [21],730 nM
same,potency estimated from few doses,[3]; [21],465 nM
same,potency estimated from few doses,[11]; [21],1840 nM
same,potency estimated from few doses,[19]; [21],1950 nM
Cc1cccc(Nc2nc(N[C@H]3CCCC[C@H]3N)ncc2C(N)=O)c1.Cl [GSK986310C],potency estimated from few doses,[2]; [21],1800 nM
same,potency estimated from few doses,[17]; [21],1130 nM
Cn1ncc2c(N)ncnc21 [SKF-18267],potency estimated from few doses,"[14]; compound concentrations: 100 nM and 1000 nM (sheet 'Samples'), CATDS: 5.9618595467290699E-3",587 nM
same,potency estimated from few doses,"[18]; compound concentrations: 100 nM and 1000 nM (sheet 'Samples'), CATDS: 5.1927798123429401E-3",756 nM
same,potency estimated from few doses,"[4]; compound concentrations: 100 nM and 1000 nM (sheet 'Samples'), CATDS: 5.3280284172791698E-3",720 nM
same,potency estimated from few doses,"[5]; compound concentrations: 100 nM and 1000 nM (sheet 'Samples'), CATDS: 3.8134095637251098E-3",1510 nM
same,potency estimated from few doses,"[15]; compound concentrations: 100 nM and 1000 nM (sheet 'Samples'), CATDS: 4.0403129227197304E-3",1300 nM
same,potency estimated from few doses,"[6]; compound concentrations: 100 nM and 1000 nM (sheet 'Samples'), CATDS: 4.0396253783402704E-3",1300 nM
same,potency estimated from few doses,"[7]; compound concentrations: 100 nM and 1000 nM (sheet 'Samples'), CATDS: 6.1597951567788304E-3",555 nM
same,potency estimated from few doses,"[8]; compound concentrations: 100 nM and 1000 nM (sheet 'Samples'), CATDS: 5.0582838235080502E-3",796 nM
same,potency estimated from few doses,"[1]; compound concentrations: 100 nM and 1000 nM (sheet 'Samples'), CATDS: 5.6966714044827602E-3",636 nM
same,potency estimated from few doses,"[2]; compound concentrations: 100 nM and 1000 nM (sheet 'Samples'), CATDS: 4.0610212954189503E-3",1290 nM
same,potency estimated from few doses,"[3]; compound concentrations: 100 nM and 1000 nM (sheet 'Samples'), CATDS: 5.3577076045461004E-3",712 nM
same,potency estimated from few doses,"[10]; compound concentrations: 100 nM and 1000 nM (sheet 'Samples'), CATDS: 3.8405596428901902E-3",1490 nM
same,potency estimated from few doses,"[16]; compound concentrations: 100 nM and 1000 nM (sheet 'Samples'), CATDS: 4.0047157593236004E-3",1330 nM
same,potency estimated from few doses,"[17]; compound concentrations: 100 nM and 1000 nM (sheet 'Samples'), CATDS: 3.58231732022705E-3",1810 nM
same,potency estimated from few doses,"[19]; compound concentrations: 100 nM and 1000 nM (sheet 'Samples'), CATDS: 4.3523145160936898E-3",1090 nM
same,potency estimated from few doses,[20]; CATDS: 4.5805386510862304E-3,976 nM
